For orientation: Inhibition means the change of the read-out against control, counted positive when it falls.

Measured potencies and affinities stand elsewhere.

In the assay the test system is Klebsiella pneumoniae. The following applies: Concentration 32 ug.mL-1;; ASSAY_TEST Inhibition of Bacterial Growth; detection method Absorption (OD600); MEDIA CAMHB; plate type 384well; NBS; CORNING #3640; time 18 hr.
In the case of `O=C(Cn1nc2c(N3CCOCC3)nccn2c1=O)NCc1ccc(F)cc1`, the Inhibition is reported as 12.27%.

Consider `O=C(Cn1nc2c(Sc3cccc(F)c3)nccn2c1=O)Nc1ccc(Br)cc1`, for which the Inhibition stood at 4.85%.

Take `COc1ccccc1CNC(=O)Cn1nc2c(SCc3ccc(Cl)cc3)nccn2c1=O`: the Inhibition is 9.05%.

As for `CCOC(=O)c1ccccc1NC(=O)Cn1nc2c(Oc3ccc(C)cc3)nccn2c1=O`, the Inhibition is reported as -8.56%.

Consider `CC(C)n1c(=O)c2ccc(C(=O)NC3CCCC3)cc2n2c(=O)n(Cc3cccc(C(F)(F)F)c3)nc12`, for which the Inhibition was determined as 13.79%.

In the case of `C=Cc1ccc(CN(c2ccc(C(C)C)cc2)S(=O)(=O)c2cccn3cnnc23)cc1`, the Inhibition was 14.46%.

Turning to `Cc1ccc(C)c(Cn2nc3n(CC(C)C)c(=O)c4sccc4n3c2=O)c1`, the Inhibition worked out at 7.9%.

Consider `CCOc1ccc(-n2ccn3c(SCC(=O)c4ccc(C)cc4C)nnc3c2=O)cc1`, for which the Inhibition is given as 5.02%.

`Cc1cccc(C)c1NC(=O)CSc1nnc2c3cc(-c4ccccc4)nn3ccn12`: the Inhibition is recorded as -14.45%.

Consider `Cc1cccc(NC(=O)Cn2nc3ccc(-c4ccc(C)c(C)c4)nn3c2=O)c1`, for which the Inhibition was -0.51%.

Take `Cc1ccc(NC(=O)Cn2nc3ccc(SC4CCCCC4)nn3c2=O)cc1`: the Inhibition is listed as -2.92%.

Turning to `Cc1cc(C)cc(N(Cc2ccccc2F)S(=O)(=O)c2cccn3c(C)nnc23)c1`, the Inhibition was found to be 2.04%.

As for `Cc1nnc2ccc(S(=O)(=O)N(Cc3ccccc3F)c3cccc(Cl)c3)cn12`, the Inhibition was 8.99%.

For the compound `Cc1ccc(Sc2ccc3nn(CC(=O)Nc4ccc(Br)c(C)c4)c(=O)n3n2)cc1`, the Inhibition was found to be 2.67%.

Take `COc1ccc(Cl)cc1NC(=O)Cn1nc2c(Sc3ccc(C)cc3C)nccn2c1=O`: the Inhibition amounted to 5.33%.

The values are drawn from ChEMBL document CHEMBL4513146, “CO-ADD screening of Karazin Kharkiv National University (Ukraine) compounds”.
